In the library only some 4.4% were active in any assay of this set; here they are far more common.
D1 antagonist: Antagonist of Human D 1 Dopamine Receptor: qHTS; activity change, negative = inhibition, % at 10 µM; 360,000 tested, 3.2% active; D(1A) dopamine receptor (Homo sapiens), P21728; HEK293 TREx D1 cells, calcium flux, dopamine EC80; active compounds read low; in the data active means activity change below about -30%; further: on the % scale 0 is the no-effect control and ±100 the full control effect
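Tetracycline-induced HEK293 Trex D1 cells, force-coupled to calcium, dye-loaded; compounds added and read 180 s, then EC80 dopamine added and calcium flux tracked kinetically another 180 s.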
D1 ag: Allosteric Agonists of the Human D1 Dopamine Receptor: qHTS; D(1A) dopamine receptor (Homo sapiens), P21728; HEK293 T-REx D1 cells, calcium flux, agonist mode; activation, % at 2 µM; 360,000 tested, 1% active; AID 504660, 2011; further: 0% is about no effect
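Agonism was scored from calcium flux recorded over 180 s (1 read/s) after pintool compound addition, following a 10-cycle baseline. Cells were inducible force-coupled HEK293 TREx D1, plated overnight at 30 C and loaded with no-wash calcium dye.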
D1 PAM: Potentiators of Human D1 Dopamine Receptor: qHTS; HEK293 TREx D1 cells, calcium flux, dopamine EC20 potentiation; 360,000 tested, 0.036% active; D(1A) dopamine receptor (Homo sapiens), P21728; potentiation, % at 10 µM; in the data active means potentiation above about 30%; further: 0% is about no effect
TRHR ag: qHTS for Small Molecule Agonists and Allosteric Enhancers of Human TRH Receptor: Primary Screen for Agonists | TRHR cells, calcium flux fluo-8, FDSS agonist mode | activation, % at 2 µM | AID 493084, 2011 | 360,000 tested, 0.18% active; further: 0% is about no effect
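TRHR-expressing cells, plated overnight in medium with 10% serum, were loaded with fluo-8 calcium dye at room temperature. After a 10 s baseline, library compound was pin-added and calcium release was recorded kinetically (ex 480/em 530) as agonist response.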
TRHR PAM: qHTS for Small Molecule Agonists and Allosteric Enhancers of Human TRH Receptor: Primary Screen for Enhancers. Thyrotropin-releasing hormone receptor (Homo sapiens), P34981. TRHR cells, fluo-8 calcium fluorescence, EC20 TRH enhancement. enhancement, % at 2 µM. 360,000 tested, 0.66% active. AID 493056, 2011; in the data active means enhancement above about 30%; further: 0% is about no effect
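TRHR-expressing cells loaded with fluo-8 calcium dye were read kinetically (ex 480/em 530) during compound addition, then stimulated with an EC20 of TRH (10 nM final). Enhancement of the Gq-mediated intracellular calcium response was scored.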
USP1-UAF1 inh: Inhibitors of USP1/UAF1: Primary Screen; recombinant USP1/UAF1, Ub-Rhodamine cleavage fluorescence; AID 743255, 2014; Ubiquitin carboxyl-terminal hydrolase 1 (Homo sapiens), O94782; Potency, µM (doses to about 57.1 µM), inactives show top-dose activity change, negative = inhibition, hits mostly inhibitors; 390,000 tested, 0.23% active; active means well fitted inhibition curve with a large enough effect; inconclusive means small, poorly fitted or top-dose-only effect; inactive means no such curve, though single readings can be large or run the other way; further: potency means the concentration at half of the fitted maximal effect; on the % scale 0 is the no-effect control and ±100 the full control effect; nearly all actives have a fitted effect of over 60% in size
Target sequence (O94782 whole entry, looked up): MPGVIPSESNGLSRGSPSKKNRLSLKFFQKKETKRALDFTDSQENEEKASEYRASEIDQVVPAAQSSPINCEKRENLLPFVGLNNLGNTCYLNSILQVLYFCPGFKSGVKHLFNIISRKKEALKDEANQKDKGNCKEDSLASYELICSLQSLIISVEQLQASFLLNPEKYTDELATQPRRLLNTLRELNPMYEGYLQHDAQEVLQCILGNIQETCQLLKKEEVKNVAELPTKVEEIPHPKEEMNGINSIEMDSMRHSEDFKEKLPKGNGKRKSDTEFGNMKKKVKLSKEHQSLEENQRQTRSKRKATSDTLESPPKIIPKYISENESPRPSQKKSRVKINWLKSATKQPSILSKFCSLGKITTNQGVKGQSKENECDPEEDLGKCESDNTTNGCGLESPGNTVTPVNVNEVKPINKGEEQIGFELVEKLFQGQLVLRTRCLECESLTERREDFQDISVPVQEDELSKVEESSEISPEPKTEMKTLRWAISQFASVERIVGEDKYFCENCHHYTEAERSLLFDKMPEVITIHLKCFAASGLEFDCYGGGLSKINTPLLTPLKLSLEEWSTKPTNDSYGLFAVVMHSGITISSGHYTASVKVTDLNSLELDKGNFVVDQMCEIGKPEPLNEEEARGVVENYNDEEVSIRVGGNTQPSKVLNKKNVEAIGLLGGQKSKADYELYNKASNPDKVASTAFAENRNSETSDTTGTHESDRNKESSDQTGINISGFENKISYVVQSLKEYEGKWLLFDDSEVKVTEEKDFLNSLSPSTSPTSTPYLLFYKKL
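USP1/UAF1 complex at 1 nM was preincubated with compound for 15 min at room temperature, then Ub-Rho substrate (150nM final) was added. Fluorescence (480/540 nm) was read kinetically, 6 reads every 60 seconds.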
Starred values were filed as active, the others as inactive; u = inconclusive; x = no result shown. Unless noted, no stated cut-off is given here; in the data, active means activation above about 30%; inactive means the rest.

SMILES	D1 antagonist	D1 ag	D1 PAM	TRHR ag	TRHR PAM	USP1-UAF1 inh
CC(=O)c1ccc(NC(=O)COc2ccccc2-c2nc(-c3ccc(C)cc3)no2)cc1	-2	-1	0	0	0	-11%
Cc1ccc(-c2cc(C(=O)NCc3ccccc3)c3c(-c4ccc(C)cc4)[nH]nc3n2)cc1	14	9	-2	1	-3	-17%
COc1ccccc1C1NC(=O)NC(C)=C1C(=O)OCc1ccccc1 (configuration not stated)	2	0	-15	0	-1	-4%
S=C(NCc1ccco1)N1CCN(c2nc(-c3ccccc3)cs2)CC1	-6	0	-7	0	30*	-12%
COc1cc(C(=S)N2CCOCC2)ccc1OC(=O)c1ccccc1[N+](=O)[O-]	-33*	6	-4	0	4	-24%
O=C(COC(=O)C1(c2ccc(F)cc2)CCCC1)NCc1ccc2c(c1)OCO2	-32*	10	-10	0	-7	-26%
CCOc1ccc(CNC(=O)C2CCCN(S(=O)(=O)N(C)c3ccc(F)cc3)C2)cc1OC (configuration not stated)	-27	34*	-6	0	10	-6%
CCc1ccc2c(c1)c(=O)c(S(=O)(=O)c1ccc(F)cc1)cn2CC(=O)Nc1ccc(C)cc1C	-1	6	0	-2	-3	-10%
O=C(COc1ccccc1)NC(=S)Nc1cccc2cc(O)ccc12	19	35*	-2	2	-1	-26%
O=C1C=C(c2ccc(-c3ccccc3)cc2)C[C@@H](c2ccc(Cl)cc2)C1	-36*	2	-13	1	-1	u
Cc1[nH]c2ccc(C(=O)NCCc3ccccc3Cl)cc2c1C	-1	2	-1	0	-6	-27%
COc1cccc(/C(O)=C/c2nc3ccc(C(=O)NCCc4ccc(Cl)cc4)cc3[nH]c2=O)c1	-14	15	-4	13	2	u
CCOc1ccc(NC(=O)Cn2ccn3nc(-c4ccc(OC)c(OC)c4)cc3c2=O)cc1	-5	-1	0	1	-1	-15%
C#CCSc1nnc(CSc2nc3ccccc3s2)n1-c1ccccc1	-30*	8	-6	-1	6	-13%
CCc1ccc(NC(=O)Cn2c(=O)ccc3cc(S(=O)(=O)N4CCCC4)ccc32)cc1	-18	2	0	0	-5	u
O=C(NCCCN1CCOCC1)c1c(O)c2cc(Br)cc(Br)c2[nH]c1=O	-36*	4	-2	0	-3	-12%
CCCc1nn2c(=O)cc(COC(=O)c3ccc(NC(=O)COc4ccccc4F)cc3)nc2s1	3	0	1	1	2	-20%
Cc1ccccc1OCC(O)CN1CCN(CC(O)COc2ccccc2C)C(C)C1 (configuration not stated)	-40*	7	-12	0	-9	-6%
Nc1cc(C(F)(F)F)ccc1S(=O)(=O)Nc1cccc2c1NCCC2	1	11	0	0	4	x
O=C(COC(=O)C1C2CC3OC(=O)C1C3C2)Nc1ccc(Br)cc1 (configuration not stated)	7	33*	x	-2	-3	-15%
N#Cc1ccccc1Cn1c(=O)n(CCCC(=O)NCc2ccc3c(c2)OCO3)c(=O)c2sccc21	-15	2	0	0	2	-23%
O=C(NCc1cccc(Br)c1)C1CCCCN1S(=O)(=O)c1ccc(F)cc1 (configuration not stated)	-19	3	-3	0	-13	9%
c1ccc(CNCc2nnc(-c3cc4ccccc4[nH]3)s2)cc1	10	0	-6	1	4	x
Cc1c(C(=O)N2CCOCC2)sc(NC(=O)c2ccc3c(c2)OCO3)c1C#N	-34*	1	1	1	3	u
O=C(O)[C@H]1CCCC[C@H]1C(=O)Nc1ccc(Nc2ccccc2)cc1	-12	2	-3	0	0	-4%
SMILES	D1 antagonist	D1 ag	D1 PAM	TRHR ag	TRHR PAM	USP1-UAF1 inh
Cc1nn(-c2ccccc2)c(OC(=O)c2ccccc2Br)c1S(=O)(=O)c1ccccc1	-18	1	-4	0	4	-30%
Cc1ccc(C(=O)Nc2cccc(-c3nc4ccccc4o3)c2)c(Cl)c1	-1	3	-1	1	-3	-19%
CC(=O)CSc1nc(N(C)C)nc(N(C)C)n1	x	-2	-4	0	2	-21%
CCOc1ccccc1C1CC(=O)Nc2c1c(=O)n(C)c1ncnn21 (configuration not stated)	-14	-1	-4	-2	1	-15%
COc1ccc(C2CCCN2CC(O)COc2ccccc2C(C)C)cc1 (configuration not stated)	-30*	9	-5	1	13	-31%
CC1(C)CC(N=c2cc(-c3ccccc3)oc3ccc(Cl)cc23)CC(C)(C)N1	-69*	67*	-11	0	-3	-13%
O=c1oc2ccccc2cc1-c1cn2cc(Cc3ccc(F)cc3)sc2n1	7	2	-2	-2	0	-26%
CCC(Sc1nnc(-c2ccc(OC)cc2)c(-c2ccc(OC)cc2)n1)C(=O)Nc1cccc(OC)c1 (configuration not stated)	5	2	-1	0	0	-13%
Cc1cccc(N2C(=O)N3[C@H](c4ccc(Cl)cc4)[C@@H]4C(=O)N(C5CCCCC5)C(=O)[C@@H]4[C@]3(Cc3ccc(Cl)cc3)C2=O)c1	-40*	11	-8	4	5	-4%
CSc1nnc(N2C(=O)C(O)=C(C(=O)c3ccco3)C2c2ccc(F)cc2)s1 (configuration not stated)	8	128*	4	36*	3	-8%
CCOC(=O)c1cc2n(c1/N=C/N(C)C)-c1ccccc1C2=O	-10	90*	-5	85*	-2	25µM*
COCC1CCCCN1C(=O)c1cc(COc2ccc3ncccc3c2)on1 (configuration not stated)	-27	12	-1	1	0	-12%
CCCCCCc1cc2cc(-c3nnc(-c4ccccc4OC)o3)c(=O)oc2cc1O	-9	303*	-9	148*	-14	14µM*
O=C(NCc1ccccc1Cl)C(=O)NCC(c1cccs1)S(=O)(=O)c1cccs1 (configuration not stated)	x	9	-1	0	1	-27%
CN1CCN(S(=O)(=O)c2ccc(NC(=O)c3cccs3)cc2)CC1	5	1	-3	0	2	-4%
CCCCC(C(=O)N/N=C/c1ccccn1)C(=O)N/N=C/c1ccccn1	-15	1	-4	0	35*	-10%

Bioassay records deposited in PubChem by National Center for Advancing Translational Sciences (NCATS).
